This note sets out measurements from PubChem BioAssay (NCATS).

Assay [1] deals with Cytochrome P450 3A4 (Homo sapiens) (UniProt P08684). The assay is described as follows: qHTS Assay for Activators of Cytochrome P450 3A4 (AID 885). Also: nearly all actives have a fitted effect of over 65% in size. The procedure, abridged:
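Human CYP3A4 (20 nM) with Luciferin-PPXE at 25 uM (its KM) in 200 mM KPO4; 10 min compound preincubation, then NADPH regeneration and 60 min reaction at RT. Luciferin read by luminescence; normalized to 57 uM ketoconazole full inhibition.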
(In qHTS, concentration-response curves come from the screen itself.)

Assay [2] in a line: Confirmation and Secondary Assay for Modulators of Hemoglobin Beta Chain Splicing at IVS2 654 locus (AID 910). Also: % of control where 0% means no effect. An outline of the steps:
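HeLa cells stably carrying EGFP interrupted by mutant beta-globin IVS2-654 intron (CMV-driven) were treated with compound for 2 days at 37C; corrected splicing was scored as total peak GFP intensity per well (488 nm excitation, 500-520 nm emission).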

The nature of assay [3]: Confirmation and Secondary Assay for Modulators of Hemoglobin Beta Chain Splicing at IVS2 705 locus (AID 930).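 Also: HeLa cells stably expressing the EGFP-705 splicing reporter; GFP fluorescence per well restored by corrected splicing of the IVS2-705 intron in EGFP; % of control where 0% means no effect.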 The procedure, abridged:
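HeLa cells stably carrying EGFP interrupted by mutant beta-globin intron 2 (IVS2-705) treated 2 days at 37C with compound; 500 nM antisense PNA as control. Correct splicing read as total peak GFP intensity per well by laser-scanning cytometry.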

Assay [4] concerns the target Ubiquitin carboxyl-terminal hydrolase 1 (Homo sapiens) (UniProt O94782). The assay is described as follows: Inhibitors of USP1/UAF1: Pilot qHTS (AID 504865). Also: potency is read from the fitted curve at half-maximal effect; nearly all actives have a fitted effect of over 35% in size. The procedure, abridged:
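In 50mM HEPES pH 7.8 containing 0.5mM EDTA, 1mM TCEP, 0.1 mg/ml BSA and 0.01% Tween-20, 1nM USP1/UAF1 is exposed to compound for 15 min, then Ub-Rho (150nM final) is added and fluorescence is read over time.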

The target of assay [5] is Rap guanine nucleotide exchange factor 3 (Homo sapiens) (UniProt O95398). The assay is described as follows: Confirmatory qHTS for antagonist of cAMP-regulated guanine nucleotide exchange factor 3 (EPAC1) (AID 1645880). Also: nearly all actives have a fitted effect of over 55% in size. Also: potency is read from the fitted curve at half-maximal effect.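 As to activity, negative = inhibition: plate controls were DMSO only for no effect and full effect of the ATA control for full effect.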 The conditions noted are these: EPAC1 Rap1B-BODIPY-GDP exchange, fluorescence; activity, negative = inhibition: at 115 µM (top of the series). An outline of the steps:
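Nucleotide exchange uses 100 nM EPAC1, 250 nM RAP1B-BODIPY-GDP and 50 uM GDP, with compounds in a concentration-titration series. After 5 min at room temperature, fluorescence (480 nm ex/540 nm em) is read every 5 min for 30 min. Data are normalized to control ATA and DMSO.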

Assay [6] shares this target. The assay is described as follows: Confirmatory qHTS for agonist of cAMP-regulated guanine nucleotide exchange factor 3 (EPAC1) (AID 1645881). Also: nearly all actives have a fitted effect of over 75% in size. Also: potency is read from the fitted curve at half-maximal effect.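 As to activation: EPAC1 catalysed release of BODIPY-GDP from Rap1B seen as fluorescence loss; 100% = effect of cAMP agonist control.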
Assay [7] addresses Rap guanine nucleotide exchange factor 4 (Homo sapiens) (UniProt Q8WZA2). The assay is described as follows: Confirmatory qHTS for agonist of cAMP-regulated guanine nucleotide exchange factor 4 (EPAC2) (AID 1645884).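 Also: nucleotide exchange releases bodipy-GDP from Rap1 and this lowers its fluorescence; nearly all actives have a fitted effect of over 65% in size.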 Also: potency is read from the fitted curve at half-maximal effect.
Assay [8] can be described thus: AP1 Signaling Pathway (AID 357; active = well fitted curve in either direction with a large enough effect, not every such curve was filed as active;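 also: ME-180 reporter cells stimulated with EGF at its EC50 level; % is scaled to controls: 0 for no effect and ±100 for the full control effect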). Particulars: ME-180 (cervical carcinoma) AP-1-bla reporter, EGF-induced, beta-lactamase ratio, 5 h; at 7.69 µM (top of the series) unless noted. The procedure, abridged:
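In this screen, ME-180 cells in Opti-MEM with 0.5% dialyzed FBS received EC50 EGF and compound titrations for 5 h. AP-1 reporter beta-lactamase was detected via CCF4 ratio, giving AC50 for positive and negative modulators.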

Assay [9] in a line: NFAT Signaling Pathway (AID 444; active = well fitted curve in either direction with a large enough effect, not every such curve was filed as active;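 also: carbachol stimulus at about its EC50 of 1 µM final; % is scaled to controls: 0 for no effect and ±100 for the full control effect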). Particulars: Jurkat NFAT-bla M1, carbachol, beta-lactamase ratio, 5 h; at 7.69 µM (top of the series) unless noted. The procedure, abridged: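 Jurkat cells carrying an NFAT-driven β-lactamase reporter and co-transfected muscarinic M1 receptor were treated with compound plus carbachol (1 uM final, an EC50 level) for 5 h at 37 °C. CCF4 loading followed for 1 h at RT; 460/530 nm ratio gave %activity.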

The nature of assay [10]: Stat Signaling Pathway (AID 446; active = well fitted curve in either direction with a large enough effect, not every such curve was filed as active;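 also: ME-180 cervical cancer cells given 40 pM IL-6 alongside compound; SIE-controlled beta-lactamase reporter measured as 460/530 nm FRET emission ratio; % is scaled to controls: 0 for no effect and ±100 for the full control effect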). The procedure, abridged:
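ME-180 cells carrying a SIE-driven beta-lactamase reporter are stimulated with 40 pM IL-6 for 5 h at 37C in the presence of compound. The 460/530 nm FRET substrate ratio is read after 2.5 h at RT. Data are normalised to 300 pM IL-6 and to 125 nM JAK inhibitor controls.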

Assay [11] deals with Glucocorticoid receptor (Homo sapiens) (UniProt P04150). The assay is described as follows: GR-GFP Redistribution (AID 450;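 active = compounds whose dose series gives a full or clear partial fitted curve of increased nuclear translocation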; also: potency is read from the fitted curve at half-maximal effect). Particulars: U2OS GR-GFP nuclear translocation, laser cytometry, 2 h.
Assay [12] deals with Rap guanine nucleotide exchange factor 3 (Homo sapiens) (UniProt O95398). The assay is described as follows: Counterscreen qHTS for antagonist of cAMP-regulated guanine nucleotide exchange factor 3 (EPAC1) (AID 1645888). Also: % of control where 0% means no effect. The procedure, abridged: (§1)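 Measured: fluorescence of BODIPY-GDP bound to Rap1B, which falls as exchange proceeds. Conditions include 50 uM competing GDP, 5 and 30 min reads, and a later cAMP challenge for antagonist detection.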

Assay [13] shares this target. The assay is described as follows: Counterscreen qHTS for agonist of cAMP-regulated guanine nucleotide exchange factor 3 (EPAC1) (AID 1645889). Also: nearly all actives have a fitted effect of over 40% in size. Also: potency is read from the fitted curve at half-maximal effect. As to activation: % of control where 0% means no effect. An outline of the steps: as §1
For assay [14], the target named is Lysosomal acid glucosylceramidase (Homo sapiens) (UniProt P04062). The assay is described as follows: Glucocerebrosidase-p2 (AID 348; in the data active = potency below about 10 µM; also: potency is read from the fitted curve at half-maximal effect). Particulars: purified GBA, blue fluorogenic substrate, 40 min. An outline of the steps: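 Compounds titrated from 0.6 nM upwards against 0.2 nM enzyme in pH 5.9 citric acid/KH2PO4, taurocholate, tween-20; blue fluorogenic substrate 80 uM, 40 min room temperature, stopped and read Ex 365/Em 440 for AC50.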

Assay [15] has as its target Glucocorticoid receptor (Homo sapiens) (UniProt P04150). The assay is described as follows: GR-EFC Redistribution (AID 451; calls by dose curve; also: potency is read from the fitted curve at half-maximal effect). The conditions noted are these: CHO-K1 GR-EFC translocation, beta-gal luminescence, 2 h. The procedure, abridged: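 CHO-K1 cells stably expressing nuclear-localized β-gal enzyme acceptor and GR fused C-terminally to the enzyme donor fragment; ligand-driven nuclear translocation restores β-gal by complementation. Compounds titrated up to 46 uM final, 2 h at 37 °C; luminescence read.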

The target in assay [16] is Mitogen-activated protein kinase 10 (Mus musculus) (UniProt Q61831). The assay is described as follows: JNK3 AlphaScreen Assay (AID 530; active = well fitted curve in either direction with a large enough effect, not every such curve was filed as active;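 also: kinase came from lysate of stimulated human HepG2 cells; signal reports phosphorylation of biotinylated GST-cJun 1-79 at Ser73 with 10 µM ATP; % is scaled to controls: 0 for no effect and ±100 for the full control effect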). The procedure, abridged:
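Inhibitors reduce antibody binding to phosphorylated biotin-cJun, lowering AlphaScreen luminescence. Lysates from HepG2 cells pre-activated by IL-1beta plus TNF-alpha supplied JNK3; compounds were titrated.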

Assay [17] has as its target 3',5'-cyclic-AMP phosphodiesterase 4B (Homo sapiens) (UniProt Q07343). The assay is described as follows: qHTS Assay for Inhibitors of PDE-IV (AID 607; active = well fitted activation curve with a large enough effect in the main read-out, with a control signal flat, not every such curve was filed as active; also: % of control where 0% means no effect). An outline of the steps: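 HEK293 ACTOne cells with CNG channel (1000/well), endogenous PDE4; membrane potential dye, compounds up to 22.9 uM final. Fluorescence Ex 535/Em 590; RO 20-1724 (100 uM final) as reference.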

A short description of assay [18]: qHTS for Inhibitors of the vitamin D receptor (VDR): Hit Validation using a Texas Red Assay (AID 602201). Also: potency is read from the fitted curve at half-maximal effect. The procedure, abridged: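 Fluorescence polarization (Ex 595/Em 615 nm) of Texas Red (7 nM) with 1.5 uM VDR-LBD and LG19078 (final concentrations). Compounds were incubated for 2 hours at room temperature.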

A number with no mark means an inactive call. Inconclusive results are not listed. The source made the active and inactive calls. Unless noted, calls follow the shape of the dose curve; as a rule, active = well fitted curve in the direction sought with a large enough effect; inconclusive = small, poorly fitted or top-dose-only effect, or another doubt; inactive = no such curve, though single readings can be large; an effect the other way counts as inactive or inconclusive.

Chain of Glucocorticoid receptor (Homo sapiens) (P04150 whole entry, looked up, the tested form may be a part): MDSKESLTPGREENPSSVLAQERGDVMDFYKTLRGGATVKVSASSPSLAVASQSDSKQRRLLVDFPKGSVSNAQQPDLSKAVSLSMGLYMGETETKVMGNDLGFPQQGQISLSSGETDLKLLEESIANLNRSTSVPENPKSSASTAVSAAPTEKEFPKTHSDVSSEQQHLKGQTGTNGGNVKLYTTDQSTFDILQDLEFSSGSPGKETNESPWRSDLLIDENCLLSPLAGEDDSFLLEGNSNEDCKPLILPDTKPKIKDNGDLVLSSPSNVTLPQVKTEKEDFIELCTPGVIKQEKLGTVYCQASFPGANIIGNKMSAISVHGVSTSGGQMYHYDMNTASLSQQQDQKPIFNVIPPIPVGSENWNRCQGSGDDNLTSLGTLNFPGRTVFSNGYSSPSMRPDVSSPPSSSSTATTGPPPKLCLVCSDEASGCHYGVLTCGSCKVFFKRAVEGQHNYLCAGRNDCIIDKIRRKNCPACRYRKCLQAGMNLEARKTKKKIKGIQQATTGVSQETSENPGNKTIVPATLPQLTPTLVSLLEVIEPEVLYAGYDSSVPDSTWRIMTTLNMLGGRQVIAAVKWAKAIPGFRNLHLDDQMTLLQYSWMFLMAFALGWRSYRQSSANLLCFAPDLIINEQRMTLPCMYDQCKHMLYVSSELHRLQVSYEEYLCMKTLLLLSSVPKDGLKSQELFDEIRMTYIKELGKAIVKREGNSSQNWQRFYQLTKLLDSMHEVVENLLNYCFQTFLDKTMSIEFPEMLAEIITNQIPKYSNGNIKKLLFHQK
Chain of Rap guanine nucleotide exchange factor 3 (Homo sapiens) (O95398 whole entry, looked up): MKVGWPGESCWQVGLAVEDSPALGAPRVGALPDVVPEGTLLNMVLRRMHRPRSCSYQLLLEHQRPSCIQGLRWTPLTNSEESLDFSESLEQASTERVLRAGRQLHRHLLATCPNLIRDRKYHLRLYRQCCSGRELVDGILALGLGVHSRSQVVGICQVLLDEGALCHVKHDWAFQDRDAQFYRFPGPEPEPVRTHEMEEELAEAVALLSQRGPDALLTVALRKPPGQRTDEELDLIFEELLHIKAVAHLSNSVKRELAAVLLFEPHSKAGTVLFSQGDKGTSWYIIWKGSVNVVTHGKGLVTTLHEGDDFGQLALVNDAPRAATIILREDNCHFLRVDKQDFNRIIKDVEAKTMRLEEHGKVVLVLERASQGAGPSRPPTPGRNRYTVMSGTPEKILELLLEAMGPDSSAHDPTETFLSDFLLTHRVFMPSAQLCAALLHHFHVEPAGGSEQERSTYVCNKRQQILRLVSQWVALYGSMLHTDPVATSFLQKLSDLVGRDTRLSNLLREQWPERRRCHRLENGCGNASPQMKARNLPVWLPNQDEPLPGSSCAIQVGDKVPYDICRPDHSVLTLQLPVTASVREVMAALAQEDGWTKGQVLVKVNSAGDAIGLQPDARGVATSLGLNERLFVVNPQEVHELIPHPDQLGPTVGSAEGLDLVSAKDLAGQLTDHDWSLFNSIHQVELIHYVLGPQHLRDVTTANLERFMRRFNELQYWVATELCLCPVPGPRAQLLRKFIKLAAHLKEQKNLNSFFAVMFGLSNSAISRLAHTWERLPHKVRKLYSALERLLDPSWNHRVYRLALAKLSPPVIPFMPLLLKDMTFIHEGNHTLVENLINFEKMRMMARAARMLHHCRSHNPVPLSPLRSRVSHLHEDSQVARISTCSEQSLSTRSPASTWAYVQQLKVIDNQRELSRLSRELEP
Chain of Rap guanine nucleotide exchange factor 4 (Homo sapiens) (Q8WZA2 whole entry, looked up): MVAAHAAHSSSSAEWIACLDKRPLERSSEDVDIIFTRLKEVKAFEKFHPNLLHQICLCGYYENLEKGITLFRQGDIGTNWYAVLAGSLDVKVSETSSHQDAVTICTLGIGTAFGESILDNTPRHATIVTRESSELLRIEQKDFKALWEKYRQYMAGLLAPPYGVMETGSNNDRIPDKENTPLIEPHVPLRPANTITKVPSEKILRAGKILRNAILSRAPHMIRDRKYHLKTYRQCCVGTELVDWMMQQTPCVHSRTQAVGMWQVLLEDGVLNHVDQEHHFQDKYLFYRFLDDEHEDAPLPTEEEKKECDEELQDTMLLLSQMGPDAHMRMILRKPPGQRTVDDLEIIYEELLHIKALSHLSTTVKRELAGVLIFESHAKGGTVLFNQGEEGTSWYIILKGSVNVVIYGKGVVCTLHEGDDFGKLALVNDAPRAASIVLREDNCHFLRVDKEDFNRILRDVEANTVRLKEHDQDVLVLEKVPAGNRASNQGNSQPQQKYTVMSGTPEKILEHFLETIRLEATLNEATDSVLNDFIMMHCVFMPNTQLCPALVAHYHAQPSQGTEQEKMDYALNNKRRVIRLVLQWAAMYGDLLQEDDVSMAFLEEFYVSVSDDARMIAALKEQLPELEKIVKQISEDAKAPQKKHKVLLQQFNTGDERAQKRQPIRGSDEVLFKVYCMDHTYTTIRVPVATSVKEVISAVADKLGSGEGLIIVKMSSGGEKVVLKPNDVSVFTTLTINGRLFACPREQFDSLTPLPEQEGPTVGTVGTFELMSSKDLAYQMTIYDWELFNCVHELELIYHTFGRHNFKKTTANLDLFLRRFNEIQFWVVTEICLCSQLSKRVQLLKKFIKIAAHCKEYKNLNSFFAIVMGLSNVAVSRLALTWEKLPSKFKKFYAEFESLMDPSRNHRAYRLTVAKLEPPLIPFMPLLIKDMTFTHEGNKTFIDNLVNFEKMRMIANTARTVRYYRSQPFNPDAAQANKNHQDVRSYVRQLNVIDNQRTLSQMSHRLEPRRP
Chain of Ubiquitin carboxyl-terminal hydrolase 1 (Homo sapiens) (O94782 whole entry, looked up): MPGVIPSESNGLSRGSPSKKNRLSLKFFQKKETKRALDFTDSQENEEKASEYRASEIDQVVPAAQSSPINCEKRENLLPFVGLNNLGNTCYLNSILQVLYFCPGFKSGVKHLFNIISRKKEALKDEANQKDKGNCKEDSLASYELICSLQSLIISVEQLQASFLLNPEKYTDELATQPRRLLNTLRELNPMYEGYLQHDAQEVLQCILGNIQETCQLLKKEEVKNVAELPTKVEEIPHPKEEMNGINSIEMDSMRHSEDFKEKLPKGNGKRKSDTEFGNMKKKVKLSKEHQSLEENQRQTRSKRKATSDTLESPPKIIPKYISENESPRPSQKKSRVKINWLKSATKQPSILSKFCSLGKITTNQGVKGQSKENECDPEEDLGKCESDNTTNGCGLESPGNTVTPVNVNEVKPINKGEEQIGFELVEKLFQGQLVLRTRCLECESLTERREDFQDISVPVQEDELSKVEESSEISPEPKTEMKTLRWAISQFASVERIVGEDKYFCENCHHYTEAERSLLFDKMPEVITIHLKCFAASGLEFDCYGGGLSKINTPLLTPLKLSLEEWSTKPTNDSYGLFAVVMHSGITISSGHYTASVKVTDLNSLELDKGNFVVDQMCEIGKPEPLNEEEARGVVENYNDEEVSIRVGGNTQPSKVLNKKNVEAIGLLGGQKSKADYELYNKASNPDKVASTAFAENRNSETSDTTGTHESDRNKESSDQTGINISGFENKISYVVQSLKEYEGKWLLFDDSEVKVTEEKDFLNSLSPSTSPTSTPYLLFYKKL
Chain of 3',5'-cyclic-AMP phosphodiesterase 4B (Homo sapiens) (Q07343 whole entry, looked up): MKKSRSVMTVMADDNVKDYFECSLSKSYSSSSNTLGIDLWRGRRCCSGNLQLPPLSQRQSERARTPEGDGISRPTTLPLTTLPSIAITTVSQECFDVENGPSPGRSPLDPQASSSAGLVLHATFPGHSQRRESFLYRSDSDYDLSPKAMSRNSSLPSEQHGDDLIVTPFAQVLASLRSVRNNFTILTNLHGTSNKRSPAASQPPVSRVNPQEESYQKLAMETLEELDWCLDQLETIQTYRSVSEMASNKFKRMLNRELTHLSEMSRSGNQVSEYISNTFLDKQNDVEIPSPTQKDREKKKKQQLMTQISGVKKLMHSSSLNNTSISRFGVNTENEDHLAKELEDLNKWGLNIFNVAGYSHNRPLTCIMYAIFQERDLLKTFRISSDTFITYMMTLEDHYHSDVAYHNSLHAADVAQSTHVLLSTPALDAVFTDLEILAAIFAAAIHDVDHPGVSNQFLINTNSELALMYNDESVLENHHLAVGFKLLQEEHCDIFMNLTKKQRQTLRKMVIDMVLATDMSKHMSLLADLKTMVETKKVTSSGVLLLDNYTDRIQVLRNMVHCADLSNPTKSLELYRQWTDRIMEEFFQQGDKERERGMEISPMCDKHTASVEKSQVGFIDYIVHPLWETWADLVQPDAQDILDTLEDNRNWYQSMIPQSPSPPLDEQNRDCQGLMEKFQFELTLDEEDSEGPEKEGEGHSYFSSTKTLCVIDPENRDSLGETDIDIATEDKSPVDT
Chain of Cytochrome P450 3A4 (Homo sapiens) (P08684 whole entry, looked up): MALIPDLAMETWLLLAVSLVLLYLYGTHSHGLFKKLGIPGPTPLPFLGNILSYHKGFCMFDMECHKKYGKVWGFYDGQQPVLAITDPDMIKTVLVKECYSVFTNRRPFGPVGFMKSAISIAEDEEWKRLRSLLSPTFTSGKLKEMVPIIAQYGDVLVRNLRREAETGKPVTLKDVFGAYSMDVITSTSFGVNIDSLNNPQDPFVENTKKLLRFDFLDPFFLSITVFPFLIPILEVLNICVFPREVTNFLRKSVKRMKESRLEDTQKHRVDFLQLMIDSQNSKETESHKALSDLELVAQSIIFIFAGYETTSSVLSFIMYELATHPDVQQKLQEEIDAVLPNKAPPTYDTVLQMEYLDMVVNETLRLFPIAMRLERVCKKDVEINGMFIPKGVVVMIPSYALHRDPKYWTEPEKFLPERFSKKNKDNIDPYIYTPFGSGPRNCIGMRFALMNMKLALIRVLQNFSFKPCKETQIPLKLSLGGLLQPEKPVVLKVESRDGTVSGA

Consider `CC(=O)Oc1c2c(c3c(c1CC=C(C)C)O[C@@]14C(=CC5CC1C(C)(C)OC4(C/C=C(\C)C(=O)O)C5=O)C3=O)OC(C)(CCC=C(C)C)C=C2` (stereo partly drawn), for which the result in assay [1] was inactive. In addition, the Potency result in [2], in assay [3], in [6] and in assay [7] was “inactive” throughout. Moreover, the Potency is 31.6 µM (active) in [4] and 55.9 µM (active) in assay [5].
With `O=C(/C=N/O)NCCCN1CCOCC1`, the activity change, negative = inhibition in assay [8] was -1.51% [at 17.2 µM]; in assay [9], 14.3% [at 17.2 µM]. Besides, in assay [10], the outcome was inactive. The Potency in assay [11] is over 20.6 µM. The Potency result in assay [5], in assay [6], in [7] and in assay [12] was “inactive” throughout.
On to `CC(C)(C)NC(=O)C(c1ccc(C(F)(F)F)cc1)n1c(=O)c(-c2ccco2)nc2ccccc21` (stereo not drawn), for which the Potency in [5] is 75.7 µM (active). Further, the Potency entry in [6], in assay [7] and in assay [13] was “inactive” throughout.
Turning to `CN(C)c1ccc2nc3c(=O)[nH]c(=O)nc-3n(CC(O)C(O)C(O)CO)c2c1` (stereo not drawn), the Potency entry in [5] and in assay [6] was “inactive” in each case. Moreover, the activation in assay [7] is -84.9% [at 17.1 µM, percent relative to cAMP agonist control]. For the same compound, the Potency in assay [13] is 11.2 µM (active).
With `CCOC(=O)C(Cc1ccc(Cl)cc1Cl)c1ccno1` (stereo not drawn), the Potency entry in assay [5], in [6], in assay [7] and in assay [13] was “inactive” each time.
On to `COc1ncc2nc(-c3ccccc3)c(=O)n(Cc3cccs3)c2n1`, for which the Potency in assay [14] was over 11.4 µM; in [11], over 9.22 µM; in assay [15] it was over 46 µM. Moreover, the activity change, negative = inhibition in [8] was 3.51%; in assay [9] it was -14.6%. Besides, the Potency entry in assay [16], in assay [17], in [5], in assay [6] and in assay [7] was “inactive” throughout.
Consider `CC(=O)NC(c1ccc(Cl)cc1)c1ccc2cccnc2c1O` (stereo not drawn), for which the Potency result in assay [5] and in [6] was “inactive” each time. The activation is -1.77% [at 17.1 µM, percent relative to cAMP agonist control] in assay [7] and 6.93% [at 30.8 µM] in assay [13].
In the case of `Cc1oc2c(c1C(=O)c1ccccc1)C(=O)C(=O)c1ccccc1-2`, the Potency in assay [18] was 3.98 µM (active); in [5], 42.6 µM (active). In addition, the Potency entry in [6], in [7] and in [12] was “inactive” each time.
Regarding `COc1ccc2c(c1)CCC1(C)CC(=O)C(Br)=C21` (stereo not drawn), the Potency entry in assay [5], in assay [6], in assay [7] and in assay [13] was “inactive” each time.
In the case of `C[C@@H]1CN([C@@H](C)CO)C(=O)Cc2cc(NC(=O)C3CCCCC3)ccc2O[C@H]1CN(C)S(=O)(=O)c1ccccc1`, the Potency entry in assay [5], in [6], in assay [7] and in [13] was “inactive” each time.
`O=C(NCc1ccc(F)cc1)c1cccc2c1C(=O)c1ccc(N3CCOCC3)cc1S2(=O)=O`: the Potency result in assay [5] was “inactive”. Further, the Potency in [6] is 56.2 µM (active); in [7], 89.1 µM (active); in assay [13], 56.2 µM (active).
